Among all 1,600 compounds or so, about 20 (1%) were called active. Many of the other results were omitted from the sample, so actives are more common in it than they were. Unmarked numbers belong to inactive results.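 How the source made its calls: active means ratio of uncleaved NAD to its breakdown product ADP-ribose above 4, meaning the enzyme was inhibited; inactive means the rest.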
Target: NAD(+) hydrolase SARM1 (Homo sapiens) (UniProt Q6SZW1)
Assay: SARM1 TIR NADase inhibitors by HPLC, primary screen, cell lysate, HPLC readout (AID 1508615);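 further: substrate NAD at 5 µM with 60 min at 37 °C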
Settings: HEK293T SAM-TIR lysate, at 5 µM, stronger effect = higher value

Sequence of NAD(+) hydrolase SARM1 (Homo sapiens) (Q6SZW1 whole entry, looked up): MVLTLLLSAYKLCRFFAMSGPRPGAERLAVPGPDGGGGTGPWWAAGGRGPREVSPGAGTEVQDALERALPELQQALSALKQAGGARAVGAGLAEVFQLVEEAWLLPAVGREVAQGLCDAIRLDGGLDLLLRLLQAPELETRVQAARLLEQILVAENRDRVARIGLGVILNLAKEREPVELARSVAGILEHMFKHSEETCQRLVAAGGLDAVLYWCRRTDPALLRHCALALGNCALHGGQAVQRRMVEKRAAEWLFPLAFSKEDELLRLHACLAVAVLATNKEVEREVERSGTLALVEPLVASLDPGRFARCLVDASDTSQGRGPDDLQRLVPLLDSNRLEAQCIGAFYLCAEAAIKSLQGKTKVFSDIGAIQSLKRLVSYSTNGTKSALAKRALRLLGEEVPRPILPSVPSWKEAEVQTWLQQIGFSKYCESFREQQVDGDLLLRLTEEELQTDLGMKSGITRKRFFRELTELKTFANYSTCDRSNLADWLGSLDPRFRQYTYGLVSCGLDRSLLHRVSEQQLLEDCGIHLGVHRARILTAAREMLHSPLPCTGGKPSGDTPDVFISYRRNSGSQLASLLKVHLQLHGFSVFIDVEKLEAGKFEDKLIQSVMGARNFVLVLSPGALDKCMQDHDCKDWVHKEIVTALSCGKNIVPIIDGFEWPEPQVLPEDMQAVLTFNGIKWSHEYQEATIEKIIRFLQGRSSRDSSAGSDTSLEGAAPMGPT

Compound | NAD/ADPR ratio
COC(=O)c1nc(-c2ccc3c(n2)C(=O)C(N)=C(OC)C3=O)c(N)c(-c2ccc(OC)c(OC)c2O)c1C | 3
CC1=CC(O)C(O)C2(C)C1CC1OC(=O)C(O)C3C(C)C(O)C4(O)OCC13C42 (stereo not given) | 3
O=C1NC(=O)C(=Cc2ccc3ccccc3c2)C(=O)N1 | 3
CCN(CC)c1ccc(C=C2C(=O)NC(=S)NC2=O)cc1 | 5.3 (active)
N#CC12CNCC1CN=N2 (stereo not given) | 3
NC(=O)c1ccc(C(=O)Nc2ccc([As](=O)(O)O)cc2)cc1 | 3
COc1cc(C=C2C(=O)NC(=O)NC2=O)ccc1O | 3
COC12C(COC(N)=O)C3=C(C(=O)C(C)=C(N)C3=O)N1CC1C2N1C (stereo not given) | 3
CC1=C(O)C(=O)C=C2C1=CC=C1[C@@]2(C)CC[C@@]2(C)[C@@H]3C[C@](C)(C(=O)O)CC[C@]3(C)CC[C@]12C | 12.8 (active)
O=C1CCC2(O)[C@@H]3Cc4ccc(O)c5c4[C@]2(CCN3Cc2ccoc2)C1O5 (stereo not given in full) | 3
